The source made the active and inactive calls. The calls were made as follows: active = hit-call score of the fitted dose curve at least 0.9, where 1 is the maximum; inactive = score below 0.9.

Holding throughout (conditions): mRNA level, 48 h; actives raise or lower the signal
Read-out in experiment [1]: CYP3A5 (gene 1577)
Nature of the experiment: LTEA_HepaRG_CYP3A5: Life Technologies and Expression Analysis (LTEA) Assay for CYP3A5 using HepaRG (AID 2283493). The method in brief: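 HepaRG cells, plated 48 h then in serum-free induction medium, dosed in duplicate for 48 h with eight half-log concentrations up to 100 uM in 0.5% DMSO. Gene mRNA by Fluidigm TaqMan qRT-PCR, normalized to ACTB, GAPDH, POLR2A.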

Read-out in experiment [2]: Fatty Acid-Binding Protein 1 (FABP1), FABP1 (gene 2168)
Nature of the experiment: LTEA_HepaRG_FABP1: Life Technologies and Expression Analysis (LTEA) Assay for Fatty Acid-Binding Protein 1 (FABP1) using HepaRG (AID 2283494). The method in brief: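 HepaRG, 48 h post-plating switched to serum-free induction medium, then dosed 48 h (duplicate, 8 pts, ≤100 uM, 0.5% DMSO). RNA → Fluidigm TaqMan qRT-PCR, FABP1 normed to ACTB/GAPDH/POLR2A. Bidirectional curve fit vs DMSO.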

Read-out in experiment [3]: Cytochrome P450 4A22 (Homo sapiens) (UniProt Q5TCH4)
Nature of the experiment: LTEA_HepaRG_CYP4A22: Life Technologies and Expression Analysis (LTEA) Assay for Cytochrome P450 4A22 (CYP4A22) using HepaRG (AID 2283495). The method in brief: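 Cryopreserved HepaRG cells, plated and cultured 48 h, then switched to serum-free induction medium and treated 48 h (duplicates, up to 100 uM, half-log steps, 0.5% DMSO). Expression change of CYP4A22 was fitted bidirectionally against vehicle.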

Read-out in experiment [4]: Cytochrome P450 7A1 (Homo sapiens) (UniProt P22680)
Nature of the experiment: LTEA_HepaRG_CYP7A1: Life Technologies and Expression Analysis (LTEA) Assay for Cytochrome P450 7A1 (CYP7A1) using HepaRG (AID 2283496). The method in brief:
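HepaRG cells plated 48 h, then switched to serum-free induction medium and exposed in duplicate for 48 h to 8-point half-log series from 100 uM in 0.5% DMSO. CYP7A1 mRNA by qRT-PCR (TaqMan), normalized to ACTB/GAPDH/POLR2A; bidirectional fit versus DMSO.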

Read-out in experiment [5]: Glutathione S-Transferase (GSTA2), GSTA2 (gene 2939)
Nature of the experiment: LTEA_HepaRG_GSTA2: Life Technologies and Expression Analysis (LTEA) Assay for Glutathione S-Transferase (GSTA2) using HepaRG (AID 2283497). The method in brief: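 HepaRG, 48 h dosing, 8-pt half-log CRC from 100 uM, 0.5% DMSO vehicle, n=2; RNA → Fluidigm TaqMan qRT-PCR; GSTA2 vs ACTB/GAPDH/POLR2A; gain/loss fit vs DMSO.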

Read-out in experiment [6]: Glutamate-cysteine ligase catalytic (GCLC), GCLC (gene 2729)
Nature of the experiment: LTEA_HepaRG_GCLC: Life Technologies and Expression Analysis (LTEA) Assay for Glutamate-cysteine ligase catalytic (GCLC) using HepaRG (AID 2283498). The method in brief: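 Read-out is GCLC transcript level by Fluidigm-based TaqMan qRT-PCR, normalized to three housekeeping genes and fitted in both directions relative to 0.5% DMSO. Human HepaRG cells received chemicals for 48 h, up to 100 uM.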

Read-out in experiment [7]: growth arrest and DNA damage 45 (GADD45G), GADD45G (gene 10912)
Nature of the experiment: LTEA_HepaRG_GADD45G: Life Technologies and Expression Analysis (LTEA) Assay for growth arrest and DNA damage 45 (GADD45G) using HepaRG (AID 2283499). The method in brief:
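Human hepatic HepaRG line treated 48 h with chemicals (eight concentrations, half-log steps from 100 uM); transcript induction or repression of GADD45G scored by qRT-PCR versus DMSO vehicle.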

Read-out in experiment [8]: Glutathione S-transferase M3 (GSTM3), GSTM3 (gene 2947)
Nature of the experiment: LTEA_HepaRG_GSTM3: Life Technologies and Expression Analysis (LTEA) Assay for Glutathione S-transferase M3 (GSTM3) using HepaRG (AID 2283501). The method in brief: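 Changes in GSTM3 expression, an oxidative-stress marker, were scored by bidirectional curve fitting against 0.5% DMSO vehicle. Human HepaRG cultures received chemicals for 48 h in duplicate, highest concentration 100 uM with half-log dilutions.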

Read-out in experiment [9]: Heat shock 70 kDa protein 1 (HSPA1A), gene 3303
Nature of the experiment: LTEA_HepaRG_HSPA1A: Life Technologies and Expression Analysis (LTEA) Assay for Heat shock 70 kDa protein 1 (HSPA1A) using HepaRG (AID 2283502). The method in brief: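 Human HepaRG cells in serum-free induction medium were exposed in duplicate for 48 h to 8 half-log concentrations, highest 100 uM, in 0.5% DMSO. HSPA1A mRNA read by TaqMan qRT-PCR, normalized to ACTB, GAPDH, POLR2A, fitted bidirectionally against DMSO.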

Read-out in experiment [10]: Glutamate-cysteine ligase regulatory (GCLM), GCLM (gene 2730)
Nature of the experiment: LTEA_HepaRG_GCLM: Life Technologies and Expression Analysis (LTEA) Assay for Glutamate-cysteine ligase regulatory (GCLM) using HepaRG (AID 2283500). The method in brief: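 Differentiated HepaRG cells exposed 48 h in serum-free induction medium to eight half-log concentrations up to 100 uM (0.5% DMSO). GCLM mRNA by TaqMan qRT-PCR, normalized to ACTB, GAPDH and POLR2A; bidirectional fit versus DMSO.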

As to `C=CCCCCCCCCC(=O)O`, the outcome in experiment [1], in [2], in experiment [3], in experiment [4], in experiment [5] and in [6] was inactive. Further, the outcome in [7], in experiment [8] and in experiment [9] was inactive.

Regarding `CC1=CC(=O)CC(C)(C)C1`, the call in experiment [1], in [2], in experiment [3], in experiment [4], in experiment [5] and in experiment [6] was inactive. Further, the molecule was called inactive in experiment [7], in experiment [8] and in [9].

On to `CC1(C)C(=O)N(Br)C(=O)N1Br`, for which the molecule was called inactive in experiment [1], in experiment [2], in experiment [3], in [4], in [5] and in experiment [6]. In addition, the result in experiment [7], in experiment [8] and in [9] was inactive.

Consider `CCOC(=O)c1ccc(C2CCC(NC[C@H](O)COc3ccc(O)c(NS(C)(=O)=O)c3)CC2)cc1` (stereo not given in full), for which the molecule was classed as inactive in experiment [1], in experiment [2], in experiment [3], in experiment [4], in experiment [5] and in experiment [6]. Also, the molecule was classed as inactive in experiment [7], in experiment [10], in experiment [8] and in [9].

Regarding `CCCCCCCCO`, the molecule was called inactive in experiment [1], in [2], in experiment [3], in experiment [4], in experiment [5] and in experiment [7]. In addition, the call in experiment [10], in [8] and in experiment [9] was inactive.

With `Cc1ccc(S(=O)(=O)O)cc1C`, the molecule was classed as inactive in experiment [1], in experiment [2], in experiment [3], in experiment [4], in [5] and in [6]. Further, the molecule was classed as inactive in experiment [7], in experiment [10], in experiment [8] and in experiment [9].

For `CNS(=O)(=O)c1cc(C(=O)N2CCC(CCN3C4CCC3CC(n3c(C)nc5ccccc53)C4)(c3cccc(F)c3)CC2)c(Cl)cc1F` (stereo not given), the molecule was classed as inactive in [1], in experiment [6], in experiment [10], in [8] and in [9]. Besides, the AC50 in [2] is 18.4 µM (active); in experiment [3], 22.7 µM (active); in [4] it was 21.5 µM (active); in experiment [5], 31.8 µM (active); in [7] it was 30.8 µM (active).

In the case of `O=C1CCCCCN1`, the call in experiment [1], in experiment [2], in experiment [3], in experiment [4], in [5] and in experiment [6] was inactive. Moreover, the molecule was classed as inactive in experiment [7], in experiment [10], in [8] and in experiment [9].

As for `O=c1[nH]c2ccc(S(=O)CCN3CCC(Cc4ccc(F)cc4)CC3)cc2o1` (stereo not given), the outcome in [1], in [6] and in experiment [8] was inactive. Further, the AC50 was 80.3 µM (active) in experiment [2]; 80 µM (active) in experiment [3]; 72.5 µM (active) in experiment [4]; 87.5 µM (active) in experiment [5]; 71.6 µM (active) in experiment [7]; 50 µM (active) in [9].

Regarding `Cn1c(=O)c2c(ncn2C)n(C)c1=O`, the molecule was classed as inactive in experiment [1], in [2], in experiment [3], in experiment [4], in experiment [5] and in experiment [7]. Besides, the outcome in [10], in experiment [8] and in [9] was inactive.

Consider `CC(=O)c1ccc2c(c1)[C@H](NC(=O)c1ccc(F)cc1)[C@@H](O)C(C)(C)O2`, for which the molecule was classed as inactive in experiment [1], in experiment [2], in [4], in experiment [5], in experiment [6] and in experiment [7]. Further, the molecule was classed as inactive in experiment [8] and in experiment [9].

`CN(C)c1ccc(Cc2ccc(N(C)C)cc2)cc1`: the call in [1], in experiment [2], in experiment [4], in experiment [5], in experiment [8] and in experiment [9] was inactive. The AC50 in experiment [3] and in [7] was 50 µM (active) in each case.

In the case of `CCOC(=O)COc1ccc2c(c1)CC(NCC(O)c1cccc(Cl)c1)CC2` (stereo not given), the molecule was classed as inactive in [1], in [3], in experiment [4], in [5], in [7] and in [8]. Also, the outcome in [9] was inactive. Also, the AC50 in experiment [2] was 45.8 µM (active).

For the molecule `O=C(OC[C@H]1O[C@@H](OC(=O)c2cc(O)c(O)c(OC(=O)c3cc(O)c(O)c(O)c3)c2)[C@H](OC(=O)c2cc(O)c(O)c(OC(=O)c3cc(O)c(O)c(O)c3)c2)[C@@H](OC(=O)c2cc(O)c(O)c(OC(=O)c3cc(O)c(O)c(O)c3)c2)[C@@H]1OC(=O)c1cc(O)c(O)c(OC(=O)c2cc(O)c(O)c(O)c2)c1)c1cc(O)c(O)c(OC(=O)c2cc(O)c(O)c(O)c2)c1`, the AC50 in experiment [1] is 4.94 µM (active); in experiment [2], 7.91 µM (active); in [3] it was 12.4 µM (active); in [4], 9.29 µM (active); in [7], 25.6 µM (active). In addition, the outcome in experiment [8] and in experiment [9] was inactive.

On to `Cn1cnc([N+](=O)[O-])c1Sc1ncnc2nc[nH]c12`, for which the result in experiment [1], in [6], in [8] and in experiment [9] was inactive. Moreover, the AC50 in [2] was 27 µM (active); in experiment [4] it was 2.09 µM (active); in [5] it was 1.35 µM (active); in experiment [7] it was 1.11 µM (active).

Regarding `CC(C)=CCCC(C)=CC=O`, the molecule was classed as inactive in experiment [1], in experiment [2], in experiment [4], in [5], in experiment [6] and in [7]. The result in experiment [10], in experiment [8] and in [9] was inactive.

Turning to `CC(C)(O)c1coc(S(=O)(=O)NC(=O)Nc2c3c(cc4c2CCC4)CCC3)c1`, the outcome in experiment [1], in experiment [2], in experiment [3], in experiment [5], in experiment [7] and in experiment [8] was inactive. In [9], the outcome was inactive. For the same molecule, in [4], the AC50 is 18.3 µM (active).

For `O=c1n(CC2CO2)c(=O)n(CC2CO2)c(=O)n1CC1CO1` (stereo not given), the outcome in [1], in experiment [2], in experiment [3], in experiment [4], in experiment [5] and in experiment [7] was inactive. The result in experiment [10], in [8] and in experiment [9] was inactive.

For `Cc1c(-c2cccnc2)c2ccccc2n1CCCCC(=O)O`, the result in experiment [1], in experiment [2], in experiment [4], in [5], in experiment [6] and in experiment [7] was inactive. Besides, the outcome in experiment [10], in experiment [8] and in experiment [9] was inactive.

Consider `CCCN(C1CCN(C(=O)C2CCNCC2)CC1)[C@@H]1CCc2ccc(OC)cc2C1`, for which the AC50 in [1] was 80.3 µM (active); in [2] it was 83.5 µM (active); in experiment [4] it was 77.3 µM (active); in [5] it was 81 µM (active); in experiment [6], 50 µM (active); in experiment [8], 50 µM (active). The AC50 in experiment [9] is 79.6 µM (active). Also, the molecule was called inactive in experiment [7] and in experiment [10].

With `COc1ccc(/C=C/S(=O)(=O)NC(=O)c2ccc(C)cc2Cl)cc1`, the result in [1], in experiment [2], in experiment [4], in experiment [6], in experiment [7] and in experiment [8] was inactive. Further, in experiment [9], the outcome was inactive. The AC50 in experiment [5] was 80.8 µM (active).

As a reminder, the AC50 is the midpoint of the concentration-response curve, whichever way the signal moves.

Source of the values: PubChem BioAssay (EPA / NIEHS).
